We go through 100 compounds from PubChem BioAssay AID463173 (ICCB-Longwood Screening Facility, Harvard Medical School, 2010).

SMILES strings stand for the structures. The campaign covered roughly 52,000 compounds. About 4,300 (8.3%) were called active. No stated cut-off is given here; in the data, active means survival mostly below about 52% (no sharp cut-off); inactive means mostly above about 56%. Many of the other results were omitted from the sample, so actives are more common in it than they were.

The subject of the experiment is DeltatarO mutant. The experiment can be described thus: growth inhibition of S. aureus wild type versus tarO mutant, primary screen, teichoic acid synthesis inhibitors, RN4220, OD600 (AID 463173). The note with it: OD600, 18 h, stronger effect = lower value, screened at 18.75 µg/mL (by protocol).
On to `COc1ccc(Br)cc1CNC(=O)c1cc2c(=O)n(C)c3ccccc3c2s1`, for which the survival was 94% (inactive). The value for `COCCn1c(COc2ccc(Cl)cc2)nnc1SCC(=O)OC` was 96% (inactive); that for `COc1ccc(-c2cc(=O)c3cc(OCC(=O)OC(C)C)ccc3o2)cc1` was 124% (inactive). The result for `Cc1cccn2c(=O)c(/C=C(\C#N)c3nc4ccccc4[nH]3)c(Oc3ccc(C(C)(C)C)cc3)nc12` reads 93% (inactive). The value for `CC1=C(C(=O)Nc2ccc(Cl)cc2)C(c2cccs2)n2nc(SCc3cccc(C)c3)nc2N1` (stereo not given) was 88% (inactive). `CCn1cc2nc(SCc3cccc(Cl)c3)n(Cc3ccc(C)cc3)c(=O)c2n1`: the survival was 44% (inactive). The value for `O=C(CCCCCn1c(=O)c2sccc2n(CC(=O)Nc2cccc(Cl)c2)c1=O)NCc1ccc2c(c1)OCO2` was 57% (inactive). The value for `COc1ccc(S(=O)(=O)N2CCN(c3ccccc3OC)CC2)cc1-c1noc(C)n1` was 110% (inactive). As to `CCCCN(CC)c1nc(-c2ccccc2F)nc2ccccc12`, the survival is 94% (inactive). The result for `Cc1cc(C)c(NC(=O)Cn2c(=O)n(CC(=O)NCc3ccccc3Cl)c(=O)c3sccc32)c(C)c1` reads 171% (inactive). The result for `CCCCNc1nc2ccccc2c2nc(-c3ccccc3)nn12` reads -1% (active); that for `CCc1ccc(NC(=O)NCCc2c(C)nn(C)c2C)cc1`, 72% (inactive); that for `Cc1cc(C(=O)Nc2c(C)nc3ccccn3c2=O)ccc1[N+](=O)[O-]`, 92% (inactive). The result for `COc1ccc(NC(=O)CSc2c3c(nc4ccc(Cl)cc24)CCCC3)cc1Cl` reads 55% (inactive); that for `COc1ccc(Nc2c(-c3ccccn3)nc3ccc(Cl)cn23)cc1`, 93% (inactive). `COc1ccccc1CNC(=O)CCn1cnc2ccccc2c1=O`: the survival is -5% (active).

With `CCC(C(=O)Nc1cccc(C#N)c1)n1nc(-c2ccccc2)ccc1=O` (stereo not given), the survival is 40% (active). On to `OC1(C#CCN2CCCCCC2)CCCCC1`, for which the survival is 93% (inactive). The result for `Cc1ccc(S(=O)(=O)NCC(c2ccc(N(C)C)cc2)N2CCOCC2)cc1` (stereo not given) reads 57% (inactive); that for `Cc1nc2cc(C(=O)O)ccc2n1-c1ccc(C(C)C)cc1`, 68% (inactive). The value for `CCCCCn1c(=O)[nH]c2cc(C(=O)N3CCN(c4cccc(C(F)(F)F)c4)CC3)ccc2c1=O` was 66% (inactive); that for `Cc1ccc(CNC(=O)c2ccc(-c3nc(CS(=O)c4ccccc4)c(C)o3)cc2)cc1` (stereo not given) was 88% (inactive). The result for `CCOc1ccc(Nc2c(S(=O)(=O)c3ccccc3)cnc3ccc(CC)cc23)cc1` reads 34% (active).

In the case of `CC(C)CSc1ccccc1NC(=O)c1sc2nc(-c3ccncc3)ccc2c1N`, the survival was 46% (active). The result for `Cc1ccc(S(=O)(=O)N=C2SCCCS2)cc1` reads 91% (inactive); that for `Oc1ccccc1-c1nnc(SCc2ccccc2)o1`, 86% (inactive). As to `O=C(Cn1c(=O)n2nc(-c3cccc(F)c3)nc2c2ccccc21)N1CCN(c2ccccc2F)CC1`, the survival is 116% (inactive). As to `CC(C)NC(=O)c1ccc(Cn2c(SCc3ccc(F)cc3)nc3cccnc32)cc1`, the survival was 55% (inactive). The result for `Cc1ccc2c(c1)CC(C)N2S(=O)(=O)c1nnc(NC(=O)CC(C)C)s1` (stereo not given) reads 59% (inactive). `COc1cccc(OC)c1Cn1nnc2c(=O)[nH]c(C3CCN(C(=O)c4ccccc4)CC3)nc21`: the survival is 56% (inactive). The result for `Cc1cc(C)cc(NC(=O)CSc2nc(-c3ccccc3)nn2C(=O)c2ccco2)c1` reads 110% (inactive); that for `Cc1ccc2c(c1C)NC(C(=O)O)C1CC=CC21` (stereo not given), 85% (inactive); that for `CCN1C(=O)CC(C(=O)NC)SC1=Nc1cc(Cl)c(O)c(Cl)c1` (stereo not given), 75% (inactive). The value for `N#CC1=C2SCN(C3CCCCC3)CN2C(=O)CC1c1ccc(F)cc1` (stereo not given) was 87% (inactive); that for `Cc1ccc(NC(=O)CSCc2cc(=O)c3ccccc3[nH]2)c(C)c1` was 116% (inactive); that for `CCN(Cc1ccccc1)c1ncnc2c1nnn2C` was 57% (inactive). The value for `Cc1ccccc1CNC(=O)c1cnc2sc(N3CCOCC3)nn2c1=O` was 68% (inactive); that for `COc1cccc(-n2nnc(-c3nc(-c4ccccc4F)no3)c2C)c1` was 84% (inactive).

`CCc1ccc(NC(=O)CSc2nc3ncccc3[nH]2)cc1`: the survival was 86% (inactive). The result for `Cc1cccc2cc(CN(CCO)S(=O)(=O)c3ccc(Cl)cc3)c(=O)[nH]c12` reads 82% (inactive).

On to `Cc1ccc(NC(=O)Cn2nc(-c3ccc(Cl)cc3)c3ccccc3c2=O)cc1`, for which the survival was 38% (active).

For the compound `COc1cc(-c2nc3n(n2)C(c2ccc(F)cc2)C(C(N)=O)=C(C)N3)cc(OC)c1OC` (stereo not given), the survival was 91% (inactive).

`O=S(=O)(c1ccccc1)c1nnn2c1nc(N1CCN(c3ccccc3)CC1)c1cc(Cl)ccc12`: the survival was 91% (inactive).

Take `COC(=O)c1c(NC(=O)C(C)Oc2ccc(Cl)cc2Cl)sc2c1CCCC2` (stereo not given): the survival is 46% (inactive).

Take `Oc1c(C(c2ccc(Cl)cc2Cl)N2CCCC2)sc2nc(-c3ccco3)nn12` (stereo not given): the survival was 68% (inactive).

As to `CSc1ccc(CNC(=O)c2ccc3c(c2)N(C)C(=O)C2CCCCN32)cc1` (stereo not given), the survival was 92% (inactive). The value for `COc1cc2c(C(=O)N3CCN(c4ccc(F)cc4)CC3)cn(CC(C)C)c(=O)c2cc1OC` was 56% (inactive); that for `Cc1nc2nc(SCC(=O)NCc3ccccc3)nn2c(C)c1Cc1ccccc1Cl` was 147% (inactive). The value for `Cc1oc2ncn(CC(C)C)c(=O)c2c1C(=O)NCCCN1CCCCC1` was 101% (inactive); that for `CC(C)(C)C(=O)OCc1cc(=O)n2nc(C3CC3)sc2n1` was 80% (inactive).

For `CCOc1ccc(-c2cc(C(=O)NCCc3ccc(C)cc3)c3ccccc3n2)cc1`, the survival is 52% (active). For the compound `Nc1c(C(=O)Nc2ccc(Cl)cc2F)sc2nc(-c3cccs3)ccc12`, the survival is 58% (inactive). The value for `COc1ccc(S(=O)(=O)N2CCN(S(=O)(=O)c3ccccc3)CC2)cc1` was 87% (inactive); that for `CC(=O)c1ccc(NS(=O)(=O)c2c(C)nc3scc(C)n3c2=O)cc1` was 88% (inactive); that for `CCCCCc1ccc(-c2ccc(Br)cc2)nc1` was -4% (active).

Consider `COc1ccc(S(=O)(=O)N(C)C2CCCCC2)cc1`, for which the survival was 85% (inactive).

Consider `O=C(C1CCN(c2nc3ccccc3[nH]2)CC1)N1CCN(c2ccccc2)CC1`, for which the survival was 89% (inactive).

Turning to `CCOCCc1nn2c(=O)cc(COC(=O)Cc3ccccc3)nc2s1`, the survival is 17% (active). The value for `COc1ccc2c(C)cc(SCC(=O)Nc3nsc(-c4ccccc4C)n3)nc2c1` was 35% (active); that for `CCOC(=O)c1ccc(NC(=O)c2cn(-c3ccccc3)nc2-c2ccc(Br)cc2)cc1` was 70% (inactive); that for `CCN(CC)S(=O)(=O)c1ccc2c(c1)N(CC(=O)Nc1cccc(C(C)=O)c1)C(=O)CO2` was 84% (inactive). In the case of `CCCN1CC=C2C(C#N)=C(N)C(C#N)(C#N)C(c3cccc(OC)c3)C2C1` (stereo not given), the survival is 95% (inactive). Take `Cc1cc(Cl)c2cccc(Br)c2n1`: the survival was 110% (inactive). The value for `CCN1CCN(Cc2nc3cc(NC(=O)c4ccccc4[N+](=O)[O-])ccc3n2CC)CC1` was 78% (inactive).

Take `O=C(COc1ccc(S(=O)(=O)NC2CCCCC2)cc1Cl)NCc1ccccn1`: the survival was 104% (inactive). With `Cc1cccc(NS(=O)(=O)c2ccc3c(c2)CC(C)N3C(=O)C2CCC2)c1C` (stereo not given), the survival was 78% (inactive). The result for `CCN(CC)C(=O)CSc1nc(-c2ccccc2)cc(-c2ccc(OC)cc2)c1C#N` reads 45% (active); that for `CC(C)(C)Sc1ccc(SC#N)s1`, 1% (active). For `CC1CCCCN1CCCNC(=O)c1cc(Sc2ccc(Cl)cc2)nc2ccccc12` (stereo not given), the survival is 94% (inactive). On to `CCCc1cc(N2CCN(c3cccc(C)c3C)CC2)n2cnnc2n1`, for which the survival was 52% (inactive).

With `COc1ccccc1N1CCN(C(=O)c2cnn(-c3ccc(F)cc3F)c2C2CCNCC2)CC1`, the survival is 32% (active). The value for `CCOc1ccc(N(c2nc(-c3ccc(OC)c(OC)c3)no2)c2nc(-c3ccc(OC)c(OC)c3)no2)cc1` was 73% (inactive); that for `CCOc1ccc(NC(=O)Cn2c(=O)n(Cc3nc(-c4ccccc4)no3)c(=O)c3cc4c(cc32)OCO4)cc1` was 89% (inactive); that for `COc1ccc(Cn2nnc3c(=O)[nH]c(C4CCCN(C(=O)c5ccc(C)cc5)C4)nc32)cc1` (stereo not given) was 107% (inactive).

In the case of `COc1ccc(-c2cc(C(=O)OC(C)C(=O)c3ccccc3)c3cccc(Cl)c3n2)cc1` (stereo not given), the survival was 76% (inactive). The result for `O=C(Nc1nnc(S(=O)(=O)N2CCOCC2)s1)c1cccc(Br)c1` reads 42% (active); that for `Cc1cc(C)c2oc(C(=O)NCCc3ccc(S(N)(=O)=O)cc3)cc(=O)c2c1`, 63% (inactive); that for `CCCS(=O)(=O)N1CC(=O)N(c2ccccc2C)C(C)(C(=O)NC2CCCCC2)C1` (stereo not given), 75% (inactive). The result for `Cc1ccc2c(CC(=O)Nc3c(C(=O)c4ccc(F)cc4)oc4ccccc34)coc2c1` reads 60% (inactive); that for `Cc1nc2c(C(=O)NCc3ccccc3)c[nH]n2c(=O)c1Cc1ccccc1Cl`, 49% (inactive); that for `COc1ccc(C)cc1N(CC(=O)N1CCC(C)CC1)S(=O)(=O)c1ccc(C)cc1`, 55% (active). The value for `Cc1ccccc1CNC(=O)c1nn(-c2ccccc2F)nc1CO` was 85% (inactive); that for `CCc1nn(CCCC(=O)NCc2cc(Br)ccc2OC)c(=O)c2cc3occc3n12` was 46% (active). `Cn1c(=O)c2c(-c3ccccc3)n3c(c2n(C)c1=O)C(c1ccc([N+](=O)[O-])cc1)Nc1ccccc1-3` (stereo not given): the survival is 34% (active). On to `COc1ccccc1NC(=O)CSc1ncc2c(n1)-c1ccccc1N(Cc1ccccc1C)S2(=O)=O`, for which the survival was 101% (inactive). The value for `Cc1ccc([C@H]2Nc3ccc(S(=O)(=O)Nc4cccc(Cl)c4C)cc3[C@H]3C=CC[C@H]32)cc1` was 50% (inactive). The value for `Cc1nn(C(C)C(=O)Nc2cccc(F)c2)c(=O)c2c1sc1ccccc12` (stereo not given) was 108% (inactive); that for `CCSc1nnc(C2CCCN(C(=O)NCc3ccccc3)C2)n1C` (stereo not given) was 84% (inactive); that for `CC(C(=O)Nc1ccc(OC(F)(F)F)cc1)N1Cc2ccccc2C1=O` (stereo not given) was 20% (active). The value for `COc1cccc(NC(=O)CSc2ncc3c(n2)-c2ccc(Cl)cc2N(C)S3(=O)=O)c1` was 37% (active); that for `Cc1cc2[nH]c(=O)c(=O)[nH]c2cc1S(=O)(=O)NCc1ccc(F)cc1` was 112% (inactive). `C1=C(c2cccs2)OC(c2cccs2)=CC1c1cccs1`: the survival was 52% (inactive). The result for `COc1ccc(N2CCN(C(=O)CSc3nnc4c(C)cc5cc6c(cc5n34)OCCO6)CC2)cc1` reads 86% (inactive). The value for `Cc1ccc(N(C)S(=O)(=O)c2nnc(NC(=O)c3ccco3)s2)cc1` was 57% (inactive); that for `Cc1cccc(C)c1NC(=O)c1cc2sccc2n1Cc1ccc(F)cc1` was 96% (inactive); that for `CCCCSCCCNC(=O)c1c[nH]c2ccc(S(=O)(=O)Nc3cccc(OC)c3)cc2c1=O` was 90% (inactive).

`Cc1ccccc1NC(=O)c1sc2nc3n(c(=O)c2c1C)N=C(c1ccccc1)CS3`: the survival was 88% (inactive). In the case of `COC(=O)c1sc(N)c(C#N)c1C`, the survival is 74% (inactive). Regarding `COC(=O)c1ccccc1NC(=O)CSc1nc2ccsc2c(=O)n1CCC(C)C`, the survival is 88% (inactive).

On to `CCN(CC)c1ccc(NC(=O)c2sc3ccccc3c2Cl)cc1`, for which the survival is -2% (active).
